# Measured values taken from PubChem BioAssay AID1963317 (National Center for Advancing Translational Sciences (NCATS), 2024).
# Records with an inconclusive call do not appear. A call without a number means that no potency is given here. Activity calls are given as the source filed them. The call rests on the fitted dose curve.
# Target: Tyrosine-protein kinase ABL1 (Homo sapiens) (UniProt P00519)
# Assay: ABL1 kinase (ABL1-N-HiBiT) enzymatic inhibition screen - Functional assay
# Conditions: luminescence; series mostly up to 57.5 µM
# Excerpt: National Center for Advancing Translational Sciences (NCATS),
# National Institute of Health (NIH), Maryland
# Discovery and optimization of novel protein-binding ligands underlies many of the methods and applications of biology, drug discovery, clinical diagnostics, and environmental toxicology. Assays for detecting the interaction of, for example, a molecule with a macromolecular target also referred to here as the target of interest (TOI) is dependent on a compatible output technology. Depending on the nature and knowledge surrounding the TOI, whether a receptor, enzyme, regulatory subunit or scaffold, or a sequence-defined nucleic acid folded into a complex tertiary structure, assay strategies can vary widely.
# Here we exploit ligand-biased changes in the structural dynamics of the target protein to control reporter alpha complementation allowing a non-competitive, non-functional, non-separation measure of ligand-target interaction.
# Using a chemical library of >1,200 compounds enriched for scaffolds known to be associated with the inhibition of firefly luciferase (FLuc) activity (PubChem AIDs 2309) we first illustrate and compare the Structural Dynamics Response (SDR) assay vs. the standard functional FLuc enzyme assay (2). Secondly, we show the specificity and sensitivity of the SDR for the Abelson tyrosine kinase (ABL1) compared to the serine/threonine protein kinase A, using an enriched chemical library of 128 compounds selected, in part, for activity annotated with ABL1 kinase activity using the Pharos database (3).
# (1) A. S. Dixon et al., NanoLuc Complementation Reporter Optimized for Accurate Measurement of Protein Interactions in Cells.
# Chemistry & Biology, 19, 1060 - 1072 (2012).
# (3) K. J. Kelleher et al., Pharos 2023: an integrated resource for the understudied human proteome. Nucleic Acids Res 51, D1405-D1416 (2023).
# PROTOCOL TABLE (as described by Inglese J, Shamu CE and Guy RK. 2007)
# SEQUENCE No. (e.g., 1, 2, 3, etc.); […] (e.g., C. elegans, Compounds, Incubation, Read, etc.); VALUE and DESCRIPTION.
# 1. Reagent. Dispense 4 uL ABL1-N-HiBiT enzyme per well at a final enzyme concentration of 10 nM in buffer with 87.5 uM ATP (functional assay) into columns 2-48 of four replicate Greiner 1536-well white, solid bottom high base, medium plates per assay. Dispense respective buffer without enzyme at 4 uL/well in column 1 of assay plates using BioRaptr 2.
# 2. Compounds. Library compounds added at 23 nL/well by pin transfer. DMSO neutral control and imatinib positive control added at 25 nL/well, transfer by Mosquito dispenser.
# 3. Incubation. Incubate enzyme and compounds at room temperature for 30 min, protected from light.
# 4. Reagent. (Functional assay) Transfer 25 nL of abltide peptide substrate to each well of four replicate kinase assay plates with Mosquito dispenser.
# 5. Incubation. (Functional assay) Kinase enzyme incubated with peptide substrate for 3 h at room temperature, protected from light.
# 6. Reagent. (Functional assay) Add 4 uL/well of Kinase-Glo Plus reagent (Promega) to kinase activity assay plates, in the presence of ATP.
# 7. Detector. (Functional assay) Luminescence measured using CCD-based camera (ViewLux) with settings as follows: Exposure, 1 sec; Gain, High; Speed, Slow; Binning, 2X.
# Inglese J, Shamu CE and Guy RK, Reporting data from high throughput screening of small molecule libraries, Nature Chemical Biology, 2007, 3(8): 438-441. doi.org/10.1038/nchembio0807-438.
# Sequence of Tyrosine-protein kinase ABL1 (Homo sapiens) (P00519 whole entry, looked up): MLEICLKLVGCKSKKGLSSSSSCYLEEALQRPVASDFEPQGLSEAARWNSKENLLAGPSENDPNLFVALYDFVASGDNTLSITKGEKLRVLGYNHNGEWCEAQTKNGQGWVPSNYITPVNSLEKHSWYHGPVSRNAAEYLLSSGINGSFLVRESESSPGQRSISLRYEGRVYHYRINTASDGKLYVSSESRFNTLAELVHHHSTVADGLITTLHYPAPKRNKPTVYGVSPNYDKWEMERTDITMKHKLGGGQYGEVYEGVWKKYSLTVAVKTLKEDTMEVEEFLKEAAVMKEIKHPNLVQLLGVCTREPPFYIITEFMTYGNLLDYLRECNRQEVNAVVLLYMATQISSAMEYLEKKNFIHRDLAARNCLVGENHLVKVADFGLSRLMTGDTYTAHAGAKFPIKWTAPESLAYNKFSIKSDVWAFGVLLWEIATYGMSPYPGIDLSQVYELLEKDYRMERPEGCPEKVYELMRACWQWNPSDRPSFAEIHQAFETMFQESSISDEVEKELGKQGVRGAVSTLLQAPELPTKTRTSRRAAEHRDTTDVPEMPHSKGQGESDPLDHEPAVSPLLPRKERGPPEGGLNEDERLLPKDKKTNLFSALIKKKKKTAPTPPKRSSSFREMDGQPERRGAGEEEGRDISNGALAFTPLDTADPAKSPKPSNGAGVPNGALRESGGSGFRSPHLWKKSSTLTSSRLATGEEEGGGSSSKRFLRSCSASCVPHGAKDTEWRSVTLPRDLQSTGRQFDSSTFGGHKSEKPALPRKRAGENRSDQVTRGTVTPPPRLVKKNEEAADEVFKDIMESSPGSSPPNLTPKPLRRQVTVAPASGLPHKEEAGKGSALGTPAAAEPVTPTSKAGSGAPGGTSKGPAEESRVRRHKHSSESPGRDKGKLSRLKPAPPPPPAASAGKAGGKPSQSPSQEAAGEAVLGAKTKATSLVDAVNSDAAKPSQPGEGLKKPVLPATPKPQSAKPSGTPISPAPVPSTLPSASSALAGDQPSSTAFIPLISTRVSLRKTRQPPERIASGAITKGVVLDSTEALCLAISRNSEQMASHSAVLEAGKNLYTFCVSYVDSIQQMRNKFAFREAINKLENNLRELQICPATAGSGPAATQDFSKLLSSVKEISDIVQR
row,Compound,Potency
1,CCN1C(=O)CNc2ncc(-c3ccc(-c4ncn[nH]4)nc3C)nc21,inactive
2,CN1CCN(c2ccc(Nc3ncc4cc(C#N)c(=O)n(C5CCCC5)c4n3)cc2)CC1,2430 nM (active)
3,CNC(=O)c1ccccc1Nc1nc(Nc2ccc(N3CCOCC3)cc2OC)ncc1Cl,inactive
4,C[C@@H](NC(=O)c1ncnc(N)c1Cl)c1ncc(C(=O)Nc2cc(C(F)(F)F)c(Cl)cn2)s1,6290 nM (active)
5,COc1ccc(-n2c(C)c([N+](=O)[O-])c3ccc(O)cc32)cc1,inactive
6,Cc1ccc(NC(=O)N2CCN(c3nc(N)nc4sc(-c5cccnc5)nc34)CC2)cc1,inactive
7,NC1(C(=O)N[C@@H](CCO)c2ccc(Cl)cc2)CCN(c2ncnc3[nH]ccc23)CC1,inactive
8,Cc1ccccc1-n1c([C@H](C)Nc2nc(N)nc3nc[nH]c23)nc2cccc(C)c2c1=O,inactive
9,Cc1sc2c(c1C)C(c1ccc(Cl)cc1)=N[C@@H](CC(=O)Nc1ccc(OCCOCCOCCOCCNc3cccc4c3C(=O)N(C3CCC(=O)NC3=O)C4=O)cc1)c1nnc(C)n1-2 (stereo partly specified),inactive
10,CC1(C)OCCn2c1nc1c(N3CCOCC3)nc(-c3cnc(N)nc3)nc12,inactive
11,COc1ccc(CNC(=O)Nc2ncc([N+](=O)[O-])s2)cc1,inactive
12,O=C(Nc1cc(C(F)(F)F)ccc1N1CCCCC1)c1ccncc1,inactive
13,C=CC(=O)Nc1cccc(Oc2nc(Nc3ccc(N4CCN(C)CC4)cc3OC)ncc2Cl)c1,inactive
14,O=c1cc(N2CCOCC2)nc2c3ccccc3ccn12,inactive
15,O=C1CCC(N2C(=O)c3ccccc3C2=O)C(=O)N1 (stereo unspecified),inactive
16,C[C@@H]1CCNC(=O)c2cc3ccc(C(=O)Nc4nc5ccccc5n4CCCN(C)C)cc3n21,inactive
17,O=C(Nc1ccc(OC(F)(F)F)cc1)c1sccc1NCc1ccnc2ccccc12,inactive
18,Cc1cc(Nc2ncc3c(n2)N(C)C(=O)N(c2cc(NC(=O)c4cccc(C(F)(F)F)c4)ccc2C)C3)n(C)n1,141 nM (active)

row,Compound,Potency
1,CO[C@H]1/C=C/O[C@@]2(C)Oc3c(C)c(O)c4c(O)c(c(/C=N\N5CCN(C6CCCC6)CC5)c(O)c4c3C2=O)NC(=O)/C(C)=C\C=C\[C@H](C)[C@H](O)[C@@H](C)[C@@H](O)[C@@H](C)[C@H](OC(C)=O)[C@@H]1C,inactive
2,c1cc(-c2cc(C3CCNCC3)[nH]n2)ccn1,inactive
3,O=C(NCCO)c1cccc(-c2cc(Nc3ccc(OC(F)(F)F)cc3)ncn2)c1,inactive
4,CC[C@@](C)(Nc1ccnc(-c2c[nH]c3ncccc23)n1)C(=O)NCC(F)(F)F,7060 nM (active)
5,CCCS(=O)(=O)Nc1ccc(F)c(C(=O)c2c[nH]c3ncc(Cl)cc23)c1F,inactive
6,Cc1cc(-c2cc(O)ccc2Cl)cc2nnc(Nc3ccc(OCCN4CCCC4)cc3)nc12,47.2 nM (active)
7,C[C@@H]1CN(CC(=O)Nc2ccc3c(c2)Cc2cccc(-c4cc(=O)cc(N5CCOCC5)o4)c2S3)C[C@H](C)O1,inactive
8,NC1CCC(Nc2nc(Nc3ccc(C(=O)N4CCCCC4)cc3)c3ncn(-c4cccc(F)c4)c3n2)CC1 (stereo unspecified),3970 nM (active)
9,COc1cc2ncnc(Oc3cccc(NC(=O)Nc4cc(C(C)(C)C(F)(F)F)on4)c3)c2cc1OC,2500 nM (active)
10,COc1cc2ncnc(-n3nc(-c4ccccn4)nc3N)c2cc1OC,1060 nM [activator] (active)
11,CC(C)(NS(=O)(=O)c1ccc2c(Cl)cnc(N=C(N)N)c2c1)C(=O)O,inactive
12,CCCCNc1ncc2c(-c3ccc(S(=O)(=O)N4CCOCC4)cc3)nn(C3CCC(O)CC3)c2n1 (stereo unspecified),7480 nM (active)
13,Cc1cc(O)c2c(c1)C(=O)c1cc(O)cc(O)c1C2=O,inactive
14,CN1CCN(CCCNc2ncc(Cl)c(-c3cc4c(C(=O)NC5CC5)cccc4s3)n2)CC1,inactive
15,O=C(O)C1(Cc2cccc(Nc3nccs3)n2)CCC(Oc2cccc(Cl)c2F)CC1 (stereo unspecified),1030 nM (active)
16,CC(C)(C)n1nc(-c2cccc3ccccc23)c2c(N)ncnc21,inactive
17,CCN1/C(=C\C(C)=O)Sc2ccc(OC)cc21,inactive
18,COc1cc2c(N3CCN(C(=O)Nc4ccc(OC(C)C)cc4)CC3)ncnc2cc1OCCCN1CCCCC1,inactive
